Screening results deposited in PubChem BioAssay by National Center for Advancing Translational Sciences (NCATS).
CtBP-E1A inh = qHTS Assay for Inhibitors of the CtBP/E1A Interaction; activity change, % (concentration not given with the values); AlphaScreen GST-E1A/His-CtBP binding, 1536-well; stronger effect = lower value; actives 0.49% (n = 340,000); CtBP / adenovirus E1A interaction (AlphaScreen); in the data active means activity change below about -65%; inconclusive means mostly about -30% to -63%
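Steps: dispense buffer (Tris pH 8.0, NaCl 300 mM, TCEP 1 mM, BSA, Tween 20); add 5X protein mix (GST-E1A, His-CtBP, 125 nM each); pin 23 nL compound; 2 h at 37 °C, dark; add 5X beads (50 ug/mL); 1 h; read.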
PI4K2A block = qHTS for small molecular inhibitors of PI4K2A; purified PI4K2A, ADP-Glo luminescence, 1 h; stronger effect = lower value; Phosphatidylinositol 4-kinase type 2-alpha (Homo sapiens), Q9BTU6; AID 1346378, 2018; actives 0.13% (n = 420,000); activity change, negative = inhibition, % at 76.9 µM; in the data active means activity change below about -50%; inconclusive means mostly about -30% to -49%
Target sequence (Q9BTU6 whole entry, looked up): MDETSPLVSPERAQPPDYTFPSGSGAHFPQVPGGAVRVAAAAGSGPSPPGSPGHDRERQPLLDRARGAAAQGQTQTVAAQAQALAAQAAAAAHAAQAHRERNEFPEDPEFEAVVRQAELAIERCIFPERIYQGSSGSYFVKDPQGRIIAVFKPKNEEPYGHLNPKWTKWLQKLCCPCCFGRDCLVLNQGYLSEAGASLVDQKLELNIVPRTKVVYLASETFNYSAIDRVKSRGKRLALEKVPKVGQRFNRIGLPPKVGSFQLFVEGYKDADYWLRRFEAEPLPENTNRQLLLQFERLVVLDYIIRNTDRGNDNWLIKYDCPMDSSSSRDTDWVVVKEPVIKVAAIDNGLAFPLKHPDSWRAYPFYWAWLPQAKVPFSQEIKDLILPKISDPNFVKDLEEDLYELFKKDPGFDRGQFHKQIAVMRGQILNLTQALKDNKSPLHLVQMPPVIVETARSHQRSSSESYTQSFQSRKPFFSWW
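ADP-Glo luminescence measured ADP generated by PI4K2A enzyme (4 ug/mL before mixing) with 1.2 mM PI substrate (pre-mix) and 300 microM ATP (pre-mix). Tris pH7.5 buffer with MgCl2, Triton X-100; 1 h reaction at ambient temperature.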
USP2a block = qHTS Assay for Inhibitors of Ubiquitin-specific Protease USP2a Using CHOP2 as the Reporter. Ubiquitin carboxyl-terminal hydrolase 2 (Homo sapiens), O75604. USP2 core, Ub-CHOP2 coupled fluorogenic reporter, 485/531. Potency, µM (titrated, usually from 38.3 µM), actives largely listed as inhibitors. actives 0.01% (n = 330,000). AID 463254, 2010
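Cell-free coupled assay: 10nM USP2 core preincubated 30min RT with compound in Tris-HCl pH 8.0/CaCl2/CHAPS buffer, then 25nM Ub-CHOP2 and 25nM reporter substrate; fluorescence (Ex 485/Em 531) read after 60min RT, normalized to NEM inhibition, concentration-response curves fitted.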
Six1-Eya2 blk = qHTS Assay for Inhibitors of the Six1/Eya2 Interaction. Homeobox protein SIX1 (Homo sapiens) + Protein phosphatase EYA2 (Homo sapiens), …. AlphaScreen GST-Six1/His-Eya2 binding, biochemical; stronger effect = lower value. activity change, % (test concentration not listed). actives 0.56% (n = 360,000); in the data active means activity change below about -65%; inconclusive means mostly about -30% to -63%
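Homogeneous AlphaScreen proximity assay pairing GST-Six1 with His-tagged Eya2 (added as 5X mix: 250 nM and 500 nM) in 50 mM Tris pH 8.0, 300 mM NaCl, 1 mM TCEP. Glutathione donor and nickel acceptor beads; 1 h, 37 °C, dark.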
Eya2 inh = qHTS Assay for Inhibitors of the Phosphatase Activity of Eya2. recombinant Eya2, OMFP fluorescence dephosphorylation (OMFP is methylfluorescein phosphate). Potency, µM (series often up to 76.9 µM), most hits filed as inhibitors. actives 0.006% (n = 330,000). AID 488837, 2010
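Eya2 protein (added as 0.2 uM solution) was preincubated with compound for 10 min at ambient temperature in 50 mM HEPES pH 7.5, 50 mM NaCl, 5 uM MgCl2, 0.05% BSA, 1 mM DTT. OMFP (added at 50 uM) then reacted 10 min; fluorescence read at 485/525 nm.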
RGS4 inhibitor = Inhibitors of Regulator of G Protein Signaling (RGS) 4: qHTS; actives 0.039% (n = 390,000); Transcreener GDP fluorescence polarization, RGS4-accelerated GTP hydrolysis; Potency, µM (top dose mostly 114 µM), usual class: inhibitors; Regulator of G-protein signaling 4 (Homo sapiens), P49798; further: nearly all actives have a fitted effect of over 75% in size
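MLSMR compounds (23 nl, pin-transferred) preincubated 10 min at room temperature with a 500nM (2x) first reagent, then RGS4 at 900nM (2x) plus Transcreener GDP mix added; fluorescence polarization (620/688 nm) read before and after 90 min at 30 °C.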
Hits are given with their value; . = inactive; ? = inconclusive; / = no result shown; ! = a repeat was not active. Rows were chosen to be rich in hits. Some 0.72% of all compounds tested hit in one or more screens of this group. Unless noted, the call rests on the fitted dose curve; in most records, active means well fitted curve in the direction sought with a large enough effect; inconclusive means small, poorly fitted or top-dose-only effect, or another doubt; inactive means no such curve, though single readings can be large; an effect the other way counts as inactive or inconclusive.

SMILES | CtBP-E1A inh | PI4K2A block | USP2a block | Six1-Eya2 blk | Eya2 inh | RGS4 inhibitor
CCOc1ccccc1NS(=O)(=O)c1ccc2c(c1)CC(C)N2C(=O)C1CCC1 (stereo unspecified) | / | . | / | / | / | .
Cc1c(C(=O)N/N=C/c2ccc(O)c(Br)c2)sc(N)c1C#N | -65 | . | . | ? | . | .
Nc1c2c(=O)[nH]c(O)cc2nn1-c1ccccc1 | -66.3 | . | / | . | / | .
CC[n+]1c(/C=C/C=C2/N(C)c3ccccc3C2(C)C)sc2ccccc21 | / | ? | / | / | . | 21µM
CCCNC(=O)C1(C)CCCN(CCC(=O)c2ccccc2)C1 (stereo unspecified) | . | . | / | . | / | /
Cc1c(C(=O)Oc2ccc(-c3cnc4ccccc4n3)cc2)cccc1[N+](=O)[O-] | . | . | . | . | . | ?
CCCCCCCCCCCCCCCC[N+](C)(C)CCN(Cc1ccc(OC)cc1)c1ncccn1 | . | . | 10µM | . | ? | .
COc1cc2c(cc1OC)-c1c(OC)c(OC)cc3ccnc(c13)C2=O | -71 | . | . | ? | . | .
O=C(/C=C/c1ccccc1)Oc1cccc(C(=S)N2CCOCC2)c1 | . | . | . | -69 | . | .
CCCCCCCCOc1ccc(C(=O)O)cc1 | . | . | . | . | . | .
O=C(N[C@@H](Cc1ccccc1)C(=O)CCl)OCc1ccccc1 | . | . | . | . | . | 3.4µM
CC(=NNc1nc2ccccc2s1)c1ncccn1 | . | . | / | -92.4 | / | ?
O=C1CCSc2ccc(S(=O)(=O)Nc3ccc(Cl)c(C(F)(F)F)c3)cc2N1 | / | . | / | / | / | .
COc1cccc(/C=N/NC(=O)c2c(C)nc3ccc(Cl)cn23)c1O | -94 | . | . | -78 | . | .
CCCNC(=O)Cn1nc(-c2ccc(F)cc2)c2cnc3ccc(F)cc3c21 | / | . | / | / | / | .
CC(C)N=c1scc(-c2ccco2)n1/N=C/c1ccc(O)c(O)c1 | ? | . | . | ? | ? | .
Cc1ccc(/C=C/c2nc3ccccc3n2S(=O)(=O)c2cccc(Cl)c2)cc1 | / | -63.1 | / | / | / | .
CC(=O)Nc1ccc(C(=O)Nc2nc(-c3ccccn3)cs2)cc1 | -91 | . | . | -81 | . | ?
O=C(CSc1nnc(-c2cccnc2)o1)Nc1nccs1 | ? | . | . | -71 | . | .
Cc1c(NC(=O)c2nn(C(C)C)c(=O)c3ccccc23)c(=O)n(-c2ccccc2)n1C | . | . | / | . | / | /
CC1(C)O[C@@H]2[C@H](O1)[C@@H](CO)O[C@H]2n1cnc2c(N)ncnc21 | . | -52 | . | . | . | .
O=c1[nH]c(=O)n([C@H]2O[C@H](CO)[C@@H](O)[C@@H]2O)cc1/C=C\Br | / | . | / | / | / | /
Cc1cc(N/N=C/c2ccc(O)cc2)c2cccc(C)c2n1 | / | . | . | ? | . | .
C[C@@H]1COc2cc(N(C)CCO)ccc2S(=O)(=O)N1 | . | . | / | . | / | /
O=C(Oc1cccc2cccnc12)c1cccc(-n2cnnn2)c1 | . | . | . | . | . | .
SMILES | CtBP-E1A inh | PI4K2A block | USP2a block | Six1-Eya2 blk | Eya2 inh | RGS4 inhibitor
N#C/C(=C\c1ccc(O)c(O)c1)C(=O)NCCc1ccccc1 | . | . | . | . | . | 18.9µM!
Cc1ccc(C(=O)Nc2ccc3c(c2)N(C)C(=O)c2ccccc2S3)cc1F | / | . | / | / | / | .
N#CSCC(=O)O | / | . | / | / | / | /
COc1ccccc1/C=N/NC(=O)c1cccc(OC(F)(F)C(F)F)c1 | . | . | . | . | . | .
O=C(O)c1ccccn1 | -66 | . | . | ? | . | .
COc1ccc2ccccc2c1/C=N/NC(=S)Nc1cc(S(=O)(=O)N2CCOCC2)ccc1N1CCOCC1 | . | . | . | . | . | .
Cc1cc(=O)n(-c2ccc(C(=O)O)cc2)[nH]1 | . | -56 | . | . | . | .
COc1cccc(/C=N/NC(=O)c2cc(-c3ccccn3)nc3ccccc23)c1O | -95 | . | . | -75 | . | ?
O=C(Oc1ccc(C(=S)N2CCOCC2)cc1)c1cccc(Cl)c1 | . | . | . | -80 | . | .
COc1cc(/C=C2\C(=O)N(c3cccc(C(=O)O)c3)N=C2C)ccc1OCc1ccccc1 | . | -59.0 | / | . | / | /
COc1cc(OC)c2c(c1)OC(c1ccccc1)CC2=O (stereo unspecified) | / | / | / | / | / | 5.3µM
COCCCNC(=S)N/N=C/c1ccc(O)cc1 | / | . | . | . | . | .
Cc1ccc2[nH]c(CSc3nnc(C)s3)cc(=O)c2c1 | / | . | / | / | / | .
COc1cccc(/C=N/NC(=O)CNC(=O)c2ccc3c(c2)OCCO3)c1O | ? | . | . | -87.7 | . | .
